# Experimental data published in PubChem BioAssay AID374 (University of Pittsburgh Molecular Library Screening Center, 2006).
# The campaign covered roughly 65,000 compounds. About 100 (0.15%) were called active.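 The calls were made as follows: active = inhibition above about 50% (limit read from the data); inconclusive = inhibition over screen mean plus 3 SD, below that limit; inactive = the rest.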 For the sample, actives were picked, then their nearest neighbours and some compounds at random.
# Target: Dual specificity protein phosphatase 1 (Homo sapiens) (UniProt P28562)
# Assay: MKP-1 phosphatase inhibitors, primary screen, biochemical, in vitro (AID 374);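 also: 0% = DMSO max control wells and 100% = wells with enzyme stopped by NaOH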
# Details: recombinant MKP-1, OMFP hydrolysis fluorescence; active compounds read high;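 compounds tested at a single concentration somewhere between 10 and 100 µM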
# Sequence of Dual specificity protein phosphatase 1 (Homo sapiens) (P28562 whole entry, looked up): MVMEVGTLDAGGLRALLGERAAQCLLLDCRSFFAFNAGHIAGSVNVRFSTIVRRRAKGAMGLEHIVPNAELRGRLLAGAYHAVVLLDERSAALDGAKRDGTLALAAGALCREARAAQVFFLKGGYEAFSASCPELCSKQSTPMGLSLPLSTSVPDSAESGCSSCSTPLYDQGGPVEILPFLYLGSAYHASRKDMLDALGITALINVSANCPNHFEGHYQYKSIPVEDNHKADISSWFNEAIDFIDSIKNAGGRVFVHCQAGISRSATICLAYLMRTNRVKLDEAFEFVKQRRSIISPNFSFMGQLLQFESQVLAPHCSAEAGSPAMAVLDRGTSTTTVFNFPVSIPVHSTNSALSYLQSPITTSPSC
row,Compound,inhibition
1,CCC(=O)c1cc2c(cc1NC(=O)c1cccs1)OCCO2,1.58% (inactive)
2,N#Cc1nc(Cc2cccc3ccccc23)oc1NCc1ccc2c(c1)OCO2,-0.11% (inactive)
3,COc1cccc(CN2C(=O)CCC2(C)C(=O)NC2CCCCCC2)c1 (stereo not drawn),10.3% (inactive)
4,CCC(C(=O)Nc1ncccn1)(C(F)(F)F)C(F)(F)F,-11.8% (inactive)
5,COc1ccc(-n2c(SCC(=O)NCc3cccs3)nnc2-c2ccoc2C)cc1,-10% (inactive)
6,COc1ccc(OC)c(C(=O)c2coc3ccc(OC)cc23)c1,3.61% (inactive)
7,CCCC(=O)Nc1c(O)c2ccccc2[nH]c1=O,24% (inactive)
8,Cc1ccc2nc(NCCCNC(=O)c3cnccn3)c(C#N)cc2c1,16.8% (inactive)
9,Cc1ccnc(N2CCN(C(=O)CSc3nc4ccccc4nc3N3CCCCC3)CC2)c1,6.59% (inactive)
10,O=C(Oc1ccc2c(c1)CCC2)N1CCOCC1,-9.77% (inactive)
11,O=C(c1ccco1)N1CCN(CC(=O)N(C2CCCCC2)C2CCS(=O)(=O)C2)CC1 (stereo not drawn),8.56% (inactive)
12,CCOC(=O)C1CCN(C(=O)CSc2cc(=O)n(C)c3ccccc23)CC1,3.52% (inactive)
13,CCc1ccc(NC(=O)CSc2nc3ccccc3c(=O)n2CCN2CCOCC2)cc1,52.5% (active)
14,CC(C)=C(NC(=O)c1ccco1)C(=O)NCCc1nc2ccccc2[nH]1,-31.3% (inactive)
15,CC1=NCCN1S(=O)(=O)c1ccc(Br)c(C)c1,-0.35% (inactive)
16,Cc1nnc(SCC(=O)N2CCc3ccccc32)n1-c1ccccc1,17.3% (inactive)
17,O=C1c2cccnc2C(Nc2ccc(S(=O)(=O)N3CCCCCC3)cc2)N1Cc1ccccc1 (stereo not drawn),51.4% (active)
18,CCCc1[nH]nc2c1C(c1c(C)nn(-c3ccccc3)c1Cl)C(C#N)=C(N)O2 (stereo not drawn),-4.58% (inactive)
19,CCOC(=O)CSc1nnc(-c2ccco2)n1C,-29.8% (inactive)
20,COC(=O)c1ccc(NC(=O)CSc2nnc(-c3ccncc3)n2C)cc1,-30.5% (inactive)
21,Cc1cccc(N2CCN(C(=O)c3cc4c(=O)[nH]c5ccccc5c4n3C)CC2)c1C,50.9% (active)

row,Compound,inhibition
1,COC(=O)C1C(=O)CC(C)(O)C(C(=O)OC)C1c1ccc2c(c1)OCO2 (stereo not drawn),4.11% (inactive)
2,CCCC(NC(=O)c1ccccc1)c1nc2ccccc2n1Cc1ccc(C(=O)OC)o1 (stereo not drawn),-11.6% (inactive)
3,CNC(=O)Nc1cc(C(C)(C)C)no1,-18.9% (inactive)
4,Cc1c(C)c2cc3c4c(oc3c(C)c2oc1=O)CCCC4,10% (inactive)
5,Nc1ncc(-c2cc3ccccc3oc2=O)s1,-7.46% (inactive)
6,COc1ccccc1C1/C(=C(/O)c2ccc(C)cc2)C(=O)C(=O)N1Cc1ccco1 (stereo not drawn),22.9% (inactive)
7,Cc1cc(C)c2c(c1)cc(C)c1nnc(SCC(=O)Nc3cc(C)on3)n12,8.08% (inactive)
8,CCOc1ccc2nc(SC(CC)C(=O)Nc3cc(C)on3)sc2c1 (stereo not drawn),2.57% (inactive)
9,C[C@H](NC(=O)OC(C)(C)C)c1nnc(SCC(=O)Nc2ccc(Br)cc2)o1,13% (inactive)
10,COc1ccc(F)cc1S(=O)(=O)Nc1ccc2c(c1)OCO2,12.4% (inactive)
11,O=C(O)CN(Cc1ccco1)S(=O)(=O)c1ccc(F)cc1,-3.94% (inactive)
12,COc1ccc(CCN2CNc3c(c(=O)n(C)c(=O)n3C)C2)cc1OC,-8.44% (inactive)
13,CC(C)(C)n1nc2c(c1NC(=O)c1ccc(S(=O)(=O)N3CCCC3)cc1)CS(=O)C2 (stereo not drawn),1.54% (inactive)
14,O=C(Cn1nnc2ccccc2c1=O)Nc1cc(C(F)(F)F)ccc1N1CCOCC1,36.2% (inactive)
15,Cn1c(SCC(=O)Nc2cccc(O)c2)nnc1-c1ccc(S(=O)(=O)N2CCOCC2)cc1,-24.3% (inactive)
16,O=C(Nc1c(Cl)cccc1Cl)C1CCC1,-12.7% (inactive)
17,Cc1nn(-c2ccccc2)c2c1C(=O)NC(=O)C(C)(C)C2,-21.3% (inactive)
18,CC1(C)CC(=O)C=C(NCCCN2CCCC2=O)C1,-21.7% (inactive)
19,NC(=O)CSc1oc(-c2cccs2)nc1S(=O)(=O)c1ccccc1,6.79% (inactive)
20,Nn1c(SCC(=O)NC(=O)NC2CCCC2)nnc1-c1ccccc1F,-5.68% (inactive)
21,CSC1=N/C(=C\C=C\c2cccs2)C(=O)S1,-1.19% (inactive)

row,Compound,inhibition
1,COc1cc(Br)cc(/C=N/c2ncn[nH]2)c1O,-1.54% (inactive)
2,CCOC(=O)C1=C(CC)Nc2ccccc2N=C1NC(=O)c1cccc(S(=O)(=O)N2CCCC2)c1,17.2% (inactive)
3,CCOC(=O)N1CCN(C(=O)c2ccc3nc4cc(Cl)ccc4c(=O)n3c2)CC1,-0.24% (inactive)
4,O=C(Nc1ccc(S(=O)(=O)N2CCCCC2)cc1)c1cnccn1,-0.35% (inactive)
5,COc1ccc(NC(=O)C2CCCN(S(=O)(=O)c3cccc4cccnc34)C2)cc1OC (stereo not drawn),6.18% (inactive)
6,COC(=O)C(C)n1cnc2c(nnn2-c2cccc(Cl)c2)c1=O (stereo not drawn),-3.96% (inactive)
7,COc1ccccc1Oc1ccc(S(=O)(=O)Nc2cccnc2)cc1,-6.18% (inactive)
8,CCOc1ccc(OCc2ccc(C(=O)Nc3cccc(C)n3)o2)cc1,-1.14% (inactive)
9,C=CCn1c(=O)c2ccccc2n2c(SCC(=O)N3CCCc4ccccc43)nnc12,12.1% (inactive)
10,Cc1ccc(C(=O)NCCNS(=O)(=O)c2ccccc2)cc1,9.54% (inactive)
11,COCCOC(=O)C1=C(C)NC(=O)NC1c1ccc(Cl)cc1 (stereo not drawn),5.89% (inactive)
12,CCCOc1cccc(C(=O)Nc2nnn(CCC)n2)c1,-1.6% (inactive)
13,CCCCn1c(SCC(=O)NCC2CCCO2)nc2ccc(N3CCOCC3)cc2c1=O (stereo not drawn),20.6% (inactive)
14,CCOc1cc(/C=N/n2cnnc2)c(Br)cc1O,-7.39% (inactive)
15,COCCOC(=O)C1=C(C)N=c2s/c(=C\c3cccs3)c(=O)n2C1c1cccs1 (stereo not drawn),-3.72% (inactive)
16,Cc1ccc(C(=O)Nc2ccccc2C(=O)NC2CCCCC2)cc1S(=O)(=O)N1CCOCC1,15.1% (inactive)
17,Cc1nc2sc(C(c3ccco3)N3CCC4(CC3)OCCO4)c(O)n2n1 (stereo not drawn),4.37% (inactive)
18,O=C(CCC(=O)N1CCN(S(=O)(=O)c2ccccc2)CC1)NC1CCCc2ccccc21 (stereo not drawn),28.7% (inactive)
19,CCC(=O)Nc1ccccc1N1CCN(S(C)(=O)=O)CC1,6.41% (inactive)
20,Cn1cccc1C(=O)NC(=O)COC(=O)Cc1coc2ccc3ccccc3c12,31.4% (inactive)
21,CCOc1cc(-c2conc2N)cc(OCC)c1OCC,0.9% (inactive)
